Drawing on the supplement of paper PMC13380429, this text covers morphology score for seven compounds.

The assay has as its system Vero E6 infected with SARS-CoV-2. The experiment in a line: morphology score (similarity to uninfected cells); higher = more like uninfected cells. Particulars: 24 h.
The compound `CCN(CC)CCCC(C)Nc1c2ccc(Cl)cc2nc2ccc(OC)cc12` (configuration not stated) [mepacrine] (0.833333 µM) came in with a morphology score of 0.481.

`CCNC(=O)[C@H]1O[C@@H](n2cnc3c(N)ncnc32)[C@H](O)[C@@H]1O` (10 µM) yielded a morphology score of 0.184.

Turning to `O=C1NC(c2ccccc2)(c2ccccc2)C(=O)N1COP(=O)(O)O` [fosphenytoin] (10 µM), the morphology score was -0.197. For `CC(=O)C1=C(O)[C@@H]2[C@H]3c4c[nH]c5cccc(c45)C[C@H]3C(C)(C)N2C1=O` [cyclopiazonic-acid] (0.833333 µM) the value was 0.361. With `CCCOc1ccc(S(=O)(=O)N2CCN(CCO)CC2)cc1-c1nc2c(CCC)cn(CC)c2c(=O)[nH]1` [mirodenafil] (10 µM) the figure was 0.127; with `CN(C)C(=O)c1cc2cnc(Nc3ccc(N4CCNCC4)cn3)nc2n1C1CCCC1` [ribociclib] (10 µM), 0.244. With `O=c1cc(-c2ccccc2)oc2cc(O)c(O)c(O)c12` [baicalein] (10 µM), the morphology score is 0.196.
